# Data: the supplement of paper PMC6555819
# Tests used:
# Assay in all cases: PBM binding z-score (relative to random genomic background probes); higher = stronger binding; sequences stand for … in GC…GCGATTGACAGCGTAGAATGAAGG
# [1] = system: PPARg:RXRa DBDmut IVT, anti-RXR (DBD mutation: RXRa K156A/R161A, NR concentration 270 nM, RXRa partner concentration 90 nM)
# Procedure, shortened: (§1)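 Each nuclear receptor dimer, without ligand, was incubated for 1 h on custom Agilent 4×180K protein-binding microarrays. Binding was detected with antibodies against each partner (one per run), and scanned fluorescence was regression-normalized. The binding z-scores are referenced to random human genomic background probes.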
# [2] = system: PPARg:RXRa IVT, anti-PPARg (NR concentration 270 nM, RXRa partner concentration 90 nM)
# Procedure, shortened: as §1
# [3] = system: PPARg DBDmut:RXRa IVT, anti-PPARg (DBD mutation: PPARg1 K132A/R137A, NR concentration 270 nM, RXRa partner concentration 90 nM)
# Procedure, shortened: as §1
# [4] = system: PPARg DBDmut IVT, anti-PPARg (DBD mutation: PPARg1 K132A/R137A, NR concentration 270 nM)
# Procedure, shortened: as §1
# [5] = system: PPARg homodimer (NR concentration 180 nM)
# Procedure, shortened: as §1
# [6] = system: PXR:RXRa (NR concentration 270 nM, RXRa partner concentration 90 nM)
# Procedure, shortened: as §1
# [7] = system: PXR homodimer (NR concentration 270 nM)
# Procedure, shortened: as §1
# [8] = system: RARa:RXR (NR concentration 270 nM, RXRa partner concentration 90 nM)
# Procedure, shortened: as §1
# [9] = system: RARa homodimer (NR concentration 270 nM)
# Procedure, shortened: as §1
# [10] = system: RARb:RXRa (NR concentration 270 nM, RXRa partner concentration 90 nM)
# Procedure, shortened: as §1
Sequence,PBM binding z-score [1],PBM binding z-score [2],PBM binding z-score [3],PBM binding z-score [4],PBM binding z-score [5],PBM binding z-score [6],PBM binding z-score [7],PBM binding z-score [8],PBM binding z-score [9],PBM binding z-score [10]
AGTCAAAGTTCAGGACGAGGTAACGTACAGCACG,-0.265,2.01,0.413,0.297,1.59,2.95,0.808,3.01,0.256,4.18
ATCTCTAGGTAACCCAGTTCAGTGAATGCCGAAC,4.06,4.47,1.33,1.28,1.12,1.64,1.23,0.719,0.547,0.652
TGAATGAGGGTAAAGATCAGGGAACGTGGCGTCG,2.27,3.04,0.811,1.2,1.24,-0.131,-0.487,0.239,0.383,0.817
GCATATAGGTAATACAAGGAGAAAGTCCGATTGT,3.9,2.35,0.451,1,-0.266,-0.205,0.00189,0.277,0.43,-0.406
CGTCAAAGTTCAAGGTATCGTAACAGAAAGCAGC,0.378,1.35,-0.37,0.459,2.03,3.81,1.91,3.09,1.17,4.93
CGTCAAAGTTCAAGGTAACGTAACAGAAAGCAGC,0.893,2.47,1.4,0.701,2.19,4.2,2.44,3.28,1.04,5.17
GCGACTGGGGCAAAGCAGGTTACGATAAGGTTGG,4.13,3.73,-0.523,-0.59,0.215,0.285,-0.433,0.352,-0.129,0.879
ATTGAAAGGTCGTGAGGTGAGTATACAGAAAGGC,0.728,3.15,1.53,1.68,2.07,3.07,0.914,4.27,1.15,4.3
AGAATGAGGTGACCAAAGATCAGGGAAACGCTTG,4.37,4.21,0.497,0.08,0.216,0.534,-0.16,0.899,-0.253,1.3
TCTCGGAGTACACGAAAGGTCAGAGCTCGACATC,1.42,1.77,0.689,0.21,1.29,4,-0.3,4.04,-0.148,3.79
ACTATTAGTTGAGACGAGGGCTACCGATAGGTTG,0.458,0.0737,0.772,0.929,-0.361,-0.232,-0.105,-0.544,0.451,0.191
CCTCGGAGGACAACAGGAGGTCAGAGCAGCCAGA,-0.204,0.388,-0.931,-1.16,1.41,2.05,0.438,2.23,0.698,2.87
CAAACTAGGTCAAGAAAGGTCAAAGTCGAATGAC,8.14,8.39,1.43,1.46,4.85,6.73,3.25,7.01,3.23,5.44
GCATATAGGTAATACTAGGTGAAAGTCCGATTGT,4.82,4.2,0.862,0.925,0.614,0.155,0.151,1.1,0.695,0.113
CAAACTAGGTCACCGCAAGGTCAAAGTCCGCATG,8.65,8.87,6.76,3.92,8.41,6.08,2.22,6.85,2.14,5
TCTTGTAGATCTAAGGTTAAGAAAGCCGAAGCCT,1.71,0.863,0.224,-0.213,0.385,0.921,-0.35,1.55,-0.0766,0.9
AGAATGAGGTTACCAAATATCAGGGAAACGCTTG,4.3,3.78,1.63,0.617,0.301,1.05,0.00391,1.77,-0.0256,2.1
GCAGACAGGTGAAACGTAGGTAACTCAGGGTGGC,1.69,0.679,-0.482,-0.518,-0.211,-0.374,-0.933,0.315,-0.166,0.76
TCATATAGGTAAAAGGTGAAAATCGGTGTGGTAA,5.1,5.08,1.43,0.511,2.07,1.97,0.321,3.05,1.48,1.78

Sequence,PBM binding z-score [1],PBM binding z-score [2],PBM binding z-score [3],PBM binding z-score [4],PBM binding z-score [5],PBM binding z-score [6],PBM binding z-score [7],PBM binding z-score [8],PBM binding z-score [9],PBM binding z-score [10]
CCTAGTGGGCCATTCAGAGGTCATTGATCATATG,4.41,4.44,1.45,0.315,4.35,4.94,2.6,4.89,0.902,2.98
CGAACTAGGTCATTGACAGGACACTGAATAGTAA,8.02,7.96,2,1.46,2.02,1.66,0.493,2.18,0.218,3.69
CGAACTAGGTCATCCAAGACAGTGAATACATTGA,8.33,8.19,3.65,2.15,1.93,1.67,0.36,2.67,1.01,3.95
CCAATTAGTTGACCATAAGGGCAACCGAAGCTCG,0.617,0.411,0.198,0.147,1.75,0.497,0.892,0.865,1.38,1.67
CCGACAGGGGCAAAGGTTACCATACTCAGTACGA,0.215,3.27,-0.209,-0.953,1.78,3.35,-0.101,5.32,-0.576,2.89
CGAACTAGGTCATTGAAAGGACAGTGAATAGTAA,8.01,8.24,2.22,2.02,3.92,2.1,0.391,4.04,1.01,4.1
CCTTACGTGTCAAGGTTATAGCACGGGTGGTACG,0.564,0.962,-0.292,0.0662,0.942,0.998,0.776,1.16,1.18,1.57
GCGACCGGGGCAAAGCAGGTTACCATAAGGTTGG,1.27,1.24,-1.18,-1.17,0.243,0.857,-0.433,1.31,-0.661,1.65
CGTCCACGGTCAAAGGTCAGTGAAGAGATGACGG,1.1,3.94,-0.461,-0.195,6.23,4.9,0.288,7.25,2.09,5.01
CCTTACGGGTCACTGACAGGTTATAGTATTTGGA,3.44,3.9,0.845,0.452,2.3,3.46,0.317,4.47,0.728,3.93
GCAGACAGGTGAAACGAAGGTAACTCAGGGTGGC,0.963,0.555,0.0896,-0.484,-0.228,0.0362,-0.595,0.681,-0.536,0.818
TCTATTAGTTTATTAGGGCAACCGAAACAGCGGA,4.65,4.46,2.16,2.42,1.44,1.07,1.21,0.944,1.74,1.57
CGTCCCAGGTCAATGCTAGGTCAGTGAAAGCATT,2.01,2.96,-0.129,-0.875,3.66,3.21,0.306,4.72,-0.102,4.37
CAAACTAGGTCAGCGGAAGGTCAAAGTCCGCATG,7.81,8.08,3.33,1.19,5.64,5.42,1.11,6.59,1.75,4.89
ATCGAAAAGTCGAGGTGAGTATAGAGAAAGGGAA,-0.205,0.704,1.25,-0.338,0.107,-0.235,0.048,0.0313,-0.268,0.639
CGTCCAAGATCAAAGGTCAGTGAAGAGATGACGG,0.235,2.39,0.493,-0.0647,3.36,3.67,0.13,5.06,1.29,4.37
AGAGACAGGTGAGTGAAGGTAACTCAGCTGGACG,0.422,0.599,0.635,-0.659,0.101,0.0989,0.169,0.435,-0.0726,0.876
CCTCGGAGGACGGAAGGTCAGAGCTGTCCGCTTT,-0.591,-0.453,-1.93,-2.58,1.18,1.33,0.186,1.76,-0.121,2.6
TCTAGTTGGTCACGGAGGTCACACAAGACGGGTA,2.31,4.34,0.505,0.71,2.71,4.55,1.16,4.17,1.37,3.87
